# Reference: PubChem BioAssay AID1920062 (Sanford-Burnham Center for Chemical Genomics, 2024)
# Out of some 370,000 compounds screened, about 400 (0.11%) were called active. What follows is part of a selection rich in actives, with near analogues and random picks from the rest. Unmarked numbers belong to inactive results.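 Rule for the calls: active = activation at 10 µM reaching about 35% in either raw or pattern-adjusted values (limit read from the data); inactive = the rest.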
# Target: Atrial natriuretic peptide receptor 2 (Homo sapiens) (UniProt P20594)
# Experiment: human GC-B receptor activators, primary screen, HEK293 GC-B cells, cGMP TR-FRET, EC30 CNP (AID 1920062)
# Conditions: at 10 µM, hits give high values, 0% at EC30 CNP, 100% saturating CNP
# Sequence of Atrial natriuretic peptide receptor 2 (Homo sapiens) (P20594 whole entry, looked up): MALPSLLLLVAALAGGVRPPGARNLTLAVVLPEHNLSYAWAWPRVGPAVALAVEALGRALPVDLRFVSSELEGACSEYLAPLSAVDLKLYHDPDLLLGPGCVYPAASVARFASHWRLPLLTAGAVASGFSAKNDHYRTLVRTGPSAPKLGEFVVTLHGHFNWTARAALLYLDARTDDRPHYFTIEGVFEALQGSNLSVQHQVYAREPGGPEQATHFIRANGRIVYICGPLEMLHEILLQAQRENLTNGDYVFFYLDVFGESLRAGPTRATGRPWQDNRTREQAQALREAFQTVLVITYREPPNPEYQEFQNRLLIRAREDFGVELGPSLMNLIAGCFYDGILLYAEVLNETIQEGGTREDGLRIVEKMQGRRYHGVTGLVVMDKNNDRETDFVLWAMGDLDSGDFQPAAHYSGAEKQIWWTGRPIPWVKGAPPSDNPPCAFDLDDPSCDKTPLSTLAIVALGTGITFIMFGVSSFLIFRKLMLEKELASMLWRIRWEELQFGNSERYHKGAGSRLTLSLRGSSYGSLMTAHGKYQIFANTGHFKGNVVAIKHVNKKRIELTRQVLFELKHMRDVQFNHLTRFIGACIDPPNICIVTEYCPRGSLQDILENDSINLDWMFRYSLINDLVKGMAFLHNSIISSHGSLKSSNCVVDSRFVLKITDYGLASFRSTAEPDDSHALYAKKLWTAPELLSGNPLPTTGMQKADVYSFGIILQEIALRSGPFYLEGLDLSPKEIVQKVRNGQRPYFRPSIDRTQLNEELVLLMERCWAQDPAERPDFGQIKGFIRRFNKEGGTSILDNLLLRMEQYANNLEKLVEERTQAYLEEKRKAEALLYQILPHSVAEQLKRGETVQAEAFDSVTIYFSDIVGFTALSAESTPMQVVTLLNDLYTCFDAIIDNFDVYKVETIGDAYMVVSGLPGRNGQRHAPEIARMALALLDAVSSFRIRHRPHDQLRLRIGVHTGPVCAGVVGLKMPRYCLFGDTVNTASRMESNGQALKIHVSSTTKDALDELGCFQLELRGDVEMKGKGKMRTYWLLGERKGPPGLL
row,SMILES,activation
1,CC(=O)C[C@H](O)CC(=O)[C@@H]1OC(=O)[C@@H](C)C/C=C\Cc2ccccc21,5.5%
2,COc1ccnc2c1c(=O)n(Cc1cccc(F)c1)c(=O)n2C,9.01%
3,COc1ccc(OC)c(Cc2cnc3nc(N)nc(N)c3c2C)c1,-1.38%
4,C=CCN(CC=C)C(=O)COC(=O)c1n[nH]c2ccccc12,-3.45%
5,Cc1ccc(NC(=O)CSCC(=O)N2CCOCC2)cc1,2.72%
6,COC(=O)[C@@H]1C[C@@]2(O)[C@@H](O)[C@@H](O)[C@@H](O)C[C@H]2N1Cc1ccc(C)s1,-2.84%
7,COC(=O)c1cc(S(=O)(=O)N2CCN(C(=O)C3CCCO3)CC2)cn1C (configuration not stated),-2.49%
8,C=CCC1(CC=C)CCCN1C(=O)c1cc(COc2ccc(-n3cncn3)cc2)on1,-1.1%
9,COc1ccc(S(=O)(=O)N2CCOCC2)cc1NC(=O)CSc1nnc(NC2CC2)s1,56.9% (active)
10,CC1CCCCN1S(=O)(=O)CCNC(=O)c1ccccc1 (configuration not stated),-2.73%
11,Nc1ncnc(Nc2cccc(Cl)c2Cl)n1,1.89%
12,Cc1c2cnn(CC(=O)NCc3ccccn3)c(=O)c2c(C)n1Cc1ccc(Cl)cc1,0.59%
13,COc1ccc(OC)c(-n2nnnc2SCC(=O)Nc2cc(C)ccc2OC)c1,-3.61%
14,CC1=C(C(N)=O)C(c2ccc(F)cc2)n2nc(CCCO)nc2N1 (configuration not stated),12.2%
15,COc1cc(C2C(N3C(=O)c4ccccc4C3=O)C(=O)N2c2ccc(C)c(C)c2)cc(OC)c1OC (configuration not stated),3.45%
16,CC(=O)NC(Cc1ccc(F)cc1)C(=O)O (configuration not stated),7.58%
17,CC(C)OC(=O)c1sc2nc3c(cc2c1N)C(=O)CCC3,16.4%
18,C[C@H]1NS(=O)(=O)c2cc(Cl)ccc2O[C@@H]1c1ccccc1,1.13%
19,OC(CCl)CCl,-3.1%
20,CS(=O)(=O)N(CC(=O)N1CCN(c2cccc(Cl)c2)CC1)c1ccccc1,-0.13%
21,O=C(Oc1ccc(C(=S)N2CCOCC2)cc1)c1ccc(F)cc1,-0.5%
22,Cc1oc2nc(SCC(=O)Nc3ccc(S(N)(=O)=O)cc3)nc(NC(=O)c3ccccc3)c2c1C,-7.74%

row,SMILES,activation
1,CCc1nc2c(OCc3ccccc3)cccn2c1N(C)C(=O)c1ccco1,3.48%
2,COc1ccc(S(=O)(=O)N2CCN(C)CC2)c(C)c1,-1.64%
3,C=CCn1nc(C(=O)OCC)cc1-c1sc(NC(=O)c2ccccc2)nc1C,3.57%
4,CCN(Cc1ccccc1)C(=O)CCS(=O)(=O)c1ccc2c(c1)oc(=O)n2C,4.57%
5,Nc1nnc(SCC(=O)NCC(=O)Nc2ccc(F)c(F)c2F)s1,-0.75%
6,CCOCCCNC(=O)C(NC(=O)c1ccc(=O)[nH]c1)c1ccc(Cl)cc1 (configuration not stated),-0.69%
7,Cc1ccc(CN(N=Nc2nonc2N)c2nonc2N)c(C)c1,42.7% (active)
8,O=C1Nc2ccccc2NC(c2ccc3c(c2)OCO3)=C1N(Cc1ccc(F)cc1)C(=O)c1ccco1,-16.8%
9,CS(=O)(=O)N(CC(=O)Nc1ccc(F)cc1)C1CCCCC1,0.74%
10,O=C(NNC(=S)Nc1ccc(F)cc1)[C@H]1C[C@@H]1c1ccccc1,2.74%
11,C/C(Cl)=C\Cn1c(Nc2cccc(C)c2)nc2c1c(=O)n(C)c(=O)n2C,45.4% (active)
12,O=C(NC(=S)Nc1cccc(-c2ccc(CO)o2)c1)c1cccs1,3.14%
13,CCCCNC(=O)c1nc(C2CCN(S(=O)(=O)c3ccc(F)c(F)c3)CC2)oc1-c1cccc(C(F)(F)F)c1,1.59%
14,CCN(CC)C(=O)Cn1cc(S(=O)(=O)CC(=O)NCc2ccc3c(c2)OCO3)c2ccccc21,2.01%
15,CC1=NN(/C(=N\c2nnc(C)s2)Nc2ccccc2)[C@H](c2ccc(C)cc2)S1,-13.9%
16,O=C1OCC2=C1C(c1ccccc1)CC(=O)N2c1cccc(F)c1 (configuration not stated),3.79%
17,Cc1ccc(NS(=O)(=O)c2ccc(C(=O)NCCCN3CCOCC3)cc2)cc1,1.4%
18,Nc1c(C(=O)NCc2ccccc2)sc2nc3c(cc12)C(=O)CCC3,41.5% (active)
19,C=CCN(Cc1ccc2c(c1)OCO2)C(C#CC1CC1)C(C)(C)C (configuration not stated),-14.9%
20,C/C=C/c1ccc(OCCOc2ccc(C=O)cc2OC)c(OC)c1,-3.69%
21,CCN(CC(=O)NCc1cccs1)S(=O)(=O)c1ccc(NC(C)=O)cc1,5.26%
22,Cc1cccc(C(=O)NC2CCN(CC(=O)Nc3cccc(Cl)c3)CC2)c1,1.44%

row,SMILES,activation
1,COc1cccc2cc(C(C)N(CCCN3CCOCC3)C(=O)Nc3ccc(Cl)cc3)oc12 (configuration not stated),2.29%
2,O=C(CC1CCCCC1)NCc1ccccc1,0.16%
3,CCN(C(=O)COC(=O)c1ccc(COc2ccc3c(C)cc(=O)oc3c2)cc1)C1CCS(=O)(=O)C1 (configuration not stated),-1.49%
4,COc1cc(CCC(=O)N2CCN(c3ccccc3Cl)CC2)cc(OC)c1OC,-3.86%
5,COc1ccccc1C(=O)CSc1nnc(-c2ccccn2)n1-c1ccccc1,-3.37%
6,Cc1ccc(SCC(=O)NNC(=O)c2ccc(S(C)(=O)=O)cc2)cc1,4.75%
7,COc1ccccc1C(=O)C(O)c1ccccc1OC (configuration not stated),4.06%
8,CC1(c2ccc(Cl)cc2Cl)NC(=O)N(CC(=O)Nc2cccnc2Cl)C1=O (configuration not stated),3.74%
9,Cc1nnc(NC(=O)CSc2nc(C3CCCCC3)nc3ccccc23)s1,3.79%
10,Cc1cccc(NC(=S)N2CCCC(c3nc4ccccc4[nH]3)C2)c1 (configuration not stated),0.09%
11,CN(Cc1cccnc1)C(=O)c1cc(COc2ccc3ncccc3c2)on1,0.47%
12,C/C(COc1ccccc1)=N\NC(=O)c1nnn(-c2nonc2N)c1-c1ccc(C)cc1,-1.04%
13,COC(=O)c1ccc2nc(-c3ccc(F)cc3)c(Cc3ccc(C)cc3)n2c1,41.9% (active)
14,Cc1ccccc1NC(=O)COC(=O)c1ccc(Sc2ncn[nH]2)c([N+](=O)[O-])c1,-1.97%
15,COc1cc(CNc2ncn[nH]2)ccc1OCc1ccccc1C,-2.6%
16,O=C1CC(=O)Nc2cc(S(=O)(=O)N3CCN(c4cccc(C(F)(F)F)c4)CC3)ccc2N1,1.05%
17,Cc1ccc(C)n1-c1ccncc1,1.81%
18,O=C(NCCc1ccco1)c1nn(Cc2ccccc2)c(=O)c2ccccc12,49.5% (active)
19,CC(=O)c1cccc(-n2nnnc2SCC(=O)NNC(=O)C2CCCCC2)c1,1.65%
20,C/C(=N\N(C)C)c1ccc(OCCOc2ccc([N+](=O)[O-])cc2)cc1,4.4%
21,Cc1ccccc1C1=NC(C(F)(F)F)(C(F)(F)F)c2c(n(-c3ccc(F)cc3)c(=O)[nH]c2=O)N1,-3.86%
22,COCCCN1C(=O)c2ccc(C(=O)OCC(=O)NCc3ccccc3OC)cc2C1=O,-7.6%

row,SMILES,activation
1,CC1CCCCC12NC(=O)N(CC(=O)Nc1ccc(S(=O)(=O)Nc3ncccn3)cc1)C2=O (configuration not stated),1.08%
2,Cc1cc(Cl)ccc1OCc1nc(-c2ccncc2)no1,-5.32%
3,COC(=O)c1ccc2ccccc2c1OC1OC(CO)C(O)C(O)C1NC(C)=O (configuration not stated),1.14%
4,CN(C)C(=O)c1cccc(-c2cnc3sc(NCc4ccc5c(c4)OCO5)nn23)c1,43% (active)
5,CN1CCN(S(=O)(=O)c2ccc(NC(=O)C3CCCO3)cc2)CC1 (configuration not stated),1.58%
6,Cc1ccc(CNC(=O)C(=O)c2cn(CC(=O)N3CCOCC3)c3ccccc23)cc1,-3.39%
7,Cc1ccc(C(=O)COC(=O)CCCC(=O)NC2CCCCC2)cc1[N+](=O)[O-],-3.79%
8,O=C(OCC(=O)N1CCCCCC1)c1cnc(Cl)c(Cl)c1,4.57%
9,O=Cc1c(Cl)cccc1Cl,-13.9%
10,COc1ccc(OC)c(NC(=O)c2cnn(-c3ccccc3Cl)c2NC(=O)c2ccco2)c1,-0.32%
11,CCCCCN(C(=O)NC(=O)Nc1ccccc1OC)S(C)(=O)=O,0.44%
12,CCOCCCNC(=O)Cc1cc(=O)[nH]c(=O)[nH]1,-0.88%
13,Cc1ccc(S(=O)(=O)N2CCOCC2)cc1NC(=O)CSc1nnc(N)s1,-3.12%
14,O=C(NCc1ccncc1)C1CCCN(S(=O)(=O)c2ccc(Br)cc2)C1 (configuration not stated),-0.66%
15,CC(C)n1c(-c2ccncc2)n[nH]c1=S,5.74%
16,O=C(Cc1ccc(-n2c(=O)c3sccc3n(Cc3ccc(F)cc3)c2=O)cc1)NCc1ccco1,6.68%
17,O=C(CCCCCCCC(=O)N1CCCCC1)N1CCCCC1,2.66%
18,CC(=O)c1cccc(NC(=O)CN2C(=O)c3cccnc3Oc3ccc(Cl)cc32)c1,-2.67%
19,O=C(COc1cccnc1[N+](=O)[O-])Nc1ccc(Cl)cc1F,-6.77%
20,Cc1nc(CNc2ncnc3ccc(-c4ccc5c(c4)OCO5)cc23)cs1,3.38%
21,O=C1CSC(c2cccc(F)c2)N1c1ccc(O)cc1 (configuration not stated),2.71%
